# From PubChem
# IL1B secr inh = inhibitors of inflammasome signaling (IL-1 beta secretion) | 360,000 tested, 4.7% active | activity change, % at 57.5 µM | THP-1 LPS/ATP IL-1B secretion, AlphaLISA, 16 h; active compounds read low; in the data active = activity change below about -50%; inconclusive = mostly about -30% to -49%
#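 THP-1 cells pretreated 1 hr with compounds (up to 57.5 uM final), then stimulated with LPS (250 ng/mL final) plus ATP (1.25 mM final); secreted IL-1B measured by AlphaLISA after 16 hr, decreased signal indicating inhibition.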
# DT40 TDP1 CPT = growth inhibition of DT40 Tdp1-/-;hTDP1 cells with camptothecin (screen for TDP1 inhibitors). chicken DT40 Tdp1-/-;hTDP1 cells + 20 nM CPT, ATP luminescence, 48 h. Potency, µM (titrated, usually from 46.2 µM), hits mostly inhibitors. 420,000 tested, 12% active; note: nearly all actives have a fitted effect of over 55% in size
#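 Chicken DT40 Tdp1-/- cells stably complemented with human TDP1 were seeded at 400 cells/well in medium containing 20 nM camptothecin, exposed to pin-transferred compounds, and grown at 37 °C for at least 48 hr. Viability was read as ATP luminescence.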
# DT40 TDP1 no CPT = qHTS for Inhibitors of human tyrosyl-DNA phosphodiesterase 1 (TDP1): qHTS in cells in absence of CPT; Potency, µM (titrated, usually from 46.2 µM), usual class: inhibitors; DT40 Tdp1-/- hTDP1 cells, no CPT, ATP luminescence, 48 h; 420,000 tested, 15% active; note: nearly all actives have a fitted effect of over 55% in size
#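 Cells were dispensed at 400 per well, compounds added by pin tool, plates incubated ≥48 hr at 37 °C, then CellTiter-Glo added for 30 min at room temperature before luminescence reading. Line: DT40 Tdp1-/- complemented with hTDP1; camptothecin omitted.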
# HT1080 IDH1KD tx = kills HT-1080 cells with IDH1 knockdown. HT-1080 IDH1 knockdown viability, ATP luminescence, 48 h. Potency, µM (top dose mostly 46.1 µM), actives largely listed as cytotoxic. 360,000 tested, 2% active. AID 686971
#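 Using the IDH1-knockdown HT-1080 line run in the same batch and compound series as the NT line, viability after 48 h at 37 °C was determined by CellTiter-Glo luminescence and expressed as % activity.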
# ELG1 repair inh = ELG1-dependent DNA repair inhibition; 330,000 tested, 2.3% active; Potency, µM (top dose mostly 46.1 µM), hits mostly inhibitors; HEK293T ELG1-luciferase reporter, luminescence, 16 h; DNA damage induced by 5-fluorouridine; note: nearly all actives have a fitted effect of over 55% in size
#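 Step one: seed 2,000 cells per well. Step two: pin-transfer compound or DMSO alongside 5-fluorouridine. Step three: incubate 16 hr, 37 °C, 5% CO2. Step four: add ONE-Glo, wait 30 min, read luminescence.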
# HT1080-NT tox = kills 2HG-producing HT-1080-NT fibrosarcoma cells. HT-1080-NT fibrosarcoma viability, CellTiter-Glo ATP luminescence, 48 h. Potency, µM (highest dose often 46.1 µM), actives largely listed as cytotoxic. 360,000 tested, 1.6% active. AID 686970;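 note: NT is the 2HG producing partner of a matched IDH1 knockdown line; nearly all actives have a fitted effect of over 55% in size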
#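 HT-1080-NT fibrosarcoma cells (2HG-overproducing), 750 cells/well in RPMI with 5% FBS, dosed after 2 h and incubated 48 h at 37C. CellTiter-Glo luminescence normalized to DMSO and no-cell wells; concentration-response curves fitted and classed.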
# A number is an active result; - = inactive; ? = inconclusive; . = not tested or not shown; [ ] = another dose, or the depositor's remark. Shown are actives, neighbours in structure and some others; about 19% of the full set was active somewhere. Unless noted, calls come from the whole dose curve; as a rule, active = well fitted curve in the direction sought with a large enough effect; inconclusive = small, poorly fitted or top-dose-only effect, or another doubt; inactive = no such curve, though single readings can be large; an effect the other way counts as inactive or inconclusive.
SMILES,IL1B secr inh,DT40 TDP1 CPT,DT40 TDP1 no CPT,HT1080 IDH1KD tx,ELG1 repair inh,HT1080-NT tox
CCN1CCN(C(=O)c2ccc(CS(=O)(=O)Cc3ccccc3C)o2)CC1,-,-,-,-,-,-
CC1CCCN(Cc2c(O)ccc3c(=O)c(-c4ccc(Cl)cc4)c(C(F)(F)F)oc23)C1 (centres undefined),.,-,-,.,.,.
O=C(CN1CCc2ccccc21)NC(=O)NCc1ccccc1,-,?,?,-,-,-
CCOC(=O)c1ccccc1NC(=O)Cn1c(=O)n(Cc2ccccc2)c(=O)c2c(C)c(C)sc21,-,-,?,-,-,?
S=C(Nc1ccc(-c2nc3ccccc3[nH]2)cc1)Nc1cccnc1,-,-,?,?,?,?
COC(=O)c1cc(NC(=O)CN(C)C2CCS(=O)(=O)C2)cc(C(=O)OC)c1 (centres undefined),-,-,-,-,-,-
COc1ccc(OC)c(CNc2ncc(-c3ccc(Cl)cc3)n2C)c1,.,16µM,16µM,.,.,.
Cc1ccc(CC2(C)C(=O)Nc3c(Cl)ccc(Cl)c32)cc1 (centres undefined),-,?,16µM,-,.,?
COc1ccc([C@H]2CC(=O)C=C(c3ccc4c(c3)OCO4)C2)cc1OC,?,?,?,-,?,-
COCCn1c(=O)c(-c2cn(C)c3ccccc23)nc2cnc(OCc3ccccc3)nc21,.,-,-,.,.,.
CC(=O)Nc1ccc(-c2ccnc3c2CC(C(=O)NCC2CCOCC2)O3)cc1 (centres undefined),-,4.6µM,4.1µM,?,.,?
COc1cnc(-c2ccccn2)nc1Oc1cccc(Cl)c1,-,18µM,8.2µM,-,?,-
Cc1cnc(NC(=O)CSc2ncc(-c3ccccc3)n2Cc2ccco2)s1,-,18µM,?,?,?,?
CCCCOc1ccccc1C1CC(=O)Nc2ccc3ccccc3c21 (centres undefined),.,12µM,6.5µM,.,.,.
CCn1c(SCC(=O)NC2CC2)nnc1-c1ccc(C)cc1,-,-,-,-,-,-
O=C(Cc1ccc(F)cc1)Nc1nc(-c2ccc(F)c(F)c2)cs1,?,8.2µM,?,-,-,-
COCc1ccc(CN2Cc3ccccc3OC(c3ccccc3F)C2)o1 (centres undefined),.,-[9.04 µM],-,.,.,.
COc1cc(OC)c(NC(=O)N2CCc3cc(S(=O)(=O)N4CCC(C)CC4)ccc32)cc1Cl,.,10µM,8.2µM,.,.,.
O=C(Nc1ccc(OC(F)(F)F)cc1)C1CCN(S(=O)(=O)c2ccc3[nH]c(=O)ccc3c2)CC1,.,-,?,.,.,.
COc1ccc(S(=O)(=O)N2CCCOC2CNC(=O)C(=O)NCc2ccccn2)cc1 (centres undefined),-,-,-,-,-,-
O=C(NCCc1ccccc1)c1sc2ncccc2c1-n1cccc1,.,26µM,?,.,.,.
CCn1c(=O)c2cc(C(=O)NCC(OC)OC)sc2c2ccccc21,-56,?,?,-,?,-
Cc1cccc(OCC(=O)Nc2ccc(-c3nc4cc(C)ccc4o3)c(O)c2)c1,.,15µM,?,.,.,.
COc1cc(C2C(C#N)=C(SC)NC3=C2C(=O)CCC3)ccc1O (centres undefined),-,-,-,-,-,-
CCCN1C(=O)c2ccc(C(=O)Nc3ccccc3C(=O)O)cc2C1=O,-,-,-,-,?,-
SMILES,IL1B secr inh,DT40 TDP1 CPT,DT40 TDP1 no CPT,HT1080 IDH1KD tx,ELG1 repair inh,HT1080-NT tox
COc1cc2[nH]c3c(Cl)ncnc3c2cc1OC,-61,?,21µM,-,-,-
Cc1ccc(C(=O)N(Cc2ccco2)Cc2sccc2C)cc1,.,21µM,23µM,.,.,.
CCOc1ccccc1CNc1ncnc2onc(-c3ccc(F)cc3)c12,.,16µM,23µM,.,.,.
COc1cccc(CN(C)CC(=O)Nc2ccccc2C(C)C)c1,-,?,16.4µM,-,-,-
Cc1nnc(SCC(=O)c2c(N)n(C)c(=O)n(C)c2=O)n1Cc1ccccc1,-54,-,-,-,?,-
C#CCNC(=O)C1=C[C@@H](c2ccc(C(F)(F)F)cc2)[C@H](CCCO)[C@@H](OCC)O1,-,23µM,?,-,-,-
COc1ccc(OC)c(C2C3=C(COC3=O)Nc3cc4c(cc32)OCO4)c1 (centres undefined),-,0.164µM,0.146µM,0.517µM,-,0.651µM
Cc1ccc(CNC(=O)c2ccc(Cl)c(S(N)(=O)=O)c2)n1C,-,-,-,-,-,-
COc1cc2[nH]c(=O)n3nc(-c4ccccc4)nc3c2cc1OC,-,23µM,21µM,-,21µM,-
CCN(CC)c1cc2nc(C)n(Cc3ccccc3)c(=O)c2cc1NC(=O)C1CC1,-,?,?,-,?,-
Cc1ccc(-c2nc3ncccc3o2)cc1NC(=O)COc1ccc(C(C)C)cc1,.,?,16µM,.,.,.
CCc1nc2ccc(C(=O)NCCN3CCOCC3)cn2c1N(C)Cc1ccc(OC)cc1,-,?,23µM,-,.,?
Cc1nn(CC(=O)NCCCN2CCCC2=O)c(C)c1[N+](=O)[O-],-,-,-,-,-,-
CN(CC(=O)Nc1ccc(Cl)c(C(F)(F)F)c1)C(=O)Cc1ccsc1,-89.1,16.4µM,16.4µM,-,?,-
Cc1ccc(NS(=O)(=O)c2csc(C(N)=O)c2)cc1C,-,?,21µM,-,-,-
O=C(COC(=O)/C=C/C(=O)N1CCN(c2ccccc2)CC1)NCc1ccc(F)cc1,-,-,-,-,-,-
COc1ccc2nc(Nc3nc(C)c(CCC(C)C)c(=O)[nH]3)nc(C)c2c1,?,?,18µM,-,?,-
CCn1nc(C)c(CN2CCCC(CNS(=O)(=O)c3ccc(OC)cc3)C2)c1C (centres undefined),-,21µM,?,-,-,-
